Screening results deposited in PubChem by several laboratories.
The list is not random: actives were taken first. Their share in the collection is about 7%.
rCAG RNA binder: r(CAG) repeat RNA binding; inhibition, % at 3 µM; TO-PRO-1 dye displacement fluorescence; hit rate 1.3% among 370,000;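 active = inhibition above the plate cutoff, the mean of all test compounds on that plate plus 3 SD, cut at about 35% in these data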;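 also: higher means more dye released from RNA so lower well fluorescence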
ADAM10 inh: inhibits human ADAM10; hit rate 0.62% among 370,000; O14672; inhibition, % at 7 µM; recombinant ADAM10, EDANS/DABCYL FRET peptide cleavage, 3 h;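 active = inhibition above a per-campaign cutoff equal to the mean of compounds falling between control-based bounds plus 3 SD, cut at about 20% in these data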
Target sequence (O14672 214-748 limits assumed): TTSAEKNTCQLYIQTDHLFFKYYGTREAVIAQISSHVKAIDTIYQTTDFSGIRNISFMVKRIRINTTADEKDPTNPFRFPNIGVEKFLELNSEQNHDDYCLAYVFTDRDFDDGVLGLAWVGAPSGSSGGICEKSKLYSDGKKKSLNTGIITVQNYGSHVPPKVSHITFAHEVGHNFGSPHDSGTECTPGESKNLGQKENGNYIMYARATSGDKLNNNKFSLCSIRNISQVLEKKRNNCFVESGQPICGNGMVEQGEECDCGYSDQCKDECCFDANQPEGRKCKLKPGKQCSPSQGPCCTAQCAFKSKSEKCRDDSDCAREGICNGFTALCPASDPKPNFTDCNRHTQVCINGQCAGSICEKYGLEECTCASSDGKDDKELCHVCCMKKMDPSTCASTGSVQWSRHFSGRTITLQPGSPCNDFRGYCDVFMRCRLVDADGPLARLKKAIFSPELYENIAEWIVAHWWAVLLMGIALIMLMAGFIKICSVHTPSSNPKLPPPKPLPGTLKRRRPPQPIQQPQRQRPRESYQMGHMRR
GRIN3A LBD mod: modulates the human NR3A ligand-binding domain; NR3A LBD differential scanning fluorimetry, Tm shift; 0% = protein alone, 100% = glycine-bound protein; Tm shift relative to glycine control, % at 25 µM; hit rate 2.5% among 340,000;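 active = melting temperature shift of at least 10% of the positive control shift, at one fixed dose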
AHR act: activators of human aryl hydrocarbon receptor. P35869. AHR-responsive luciferase reporter cells, luminescence. activation, % at 5 µM. hit rate 2.5% among 320,000. AID 2796; in the data active = activation above about 47%
ADAM17 inh: ADAM17 inhibition, QFRET primary screen; P78536; recombinant ADAM17, EDANS/DABCYL FRET peptide cleavage; inhibition, % at 6.95 µM; hit rate 0.83% among 370,000;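 active = inhibition above the mean of compounds lying between control limits plus 3 SD, set per campaign, cut at about 8.5% in these data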
KLK7 zymogen act: proKLK7 (human) activation, primary screen | P49862 | purified proKLK7, EDANS-DABCYL substrate fluorescence; 100% is mature enzyme control, 0% vehicle | activation, % at 7 µM | hit rate 0.9% among 370,000 | AID 652039;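 active = activation above the mean of all tested compounds plus 3 SD, computed per campaign excluding outliers beyond control limits, cut at about 13% in these data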
AHR act confirm: human AHR activation, confirmation | human cells, AHR-responsive luciferase reporter, luminescence | hit rate 87% among 2,300 | shares compounds with AHR act | AID 2845 | activation, % at 9 µM; in the data active = activation above about 49%;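 also: HepG2 hepatoma cells carrying a DRE-driven firefly luciferase reporter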
PXR counter: counter-screen for AHR activators: human PXR activators; cell-based PXR reporter, luciferase luminescence; activation, % at 11.6 µM; shares compounds with AHR act; hit rate 88% among 2,300; in the data active = activation above about 11%;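 also: human hepatoma DPX-2 cells expressing full-length human PXR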
Hits are given with their value.

Screening Cc1ccc(C)c(NC(=S)c2ccc3ccccc3n2)c1 returned rCAG RNA binder inactive, ADAM10 inh inactive, GRIN3A LBD mod inactive, AHR act 88, ADAM17 inh inactive, KLK7 zymogen act inactive, AHR act confirm 104 and PXR counter 16.
Screening COc1ccc(-c2[nH]c(-c3ccccc3)nc2SCC(=O)Nc2nccs2)cc1 returned rCAG RNA binder inactive, ADAM10 inh inactive, GRIN3A LBD mod inactive, AHR act 109, ADAM17 inh inactive, KLK7 zymogen act inactive, AHR act confirm 78 and PXR counter 42.
For Cc1c[nH]c2cccc(-c3cc4ccccc4o3)c12 the results were rCAG RNA binder inactive, ADAM10 inh inactive, ADAM17 inh inactive and KLK7 zymogen act inactive.
`O=C(N/N=C/c1ccc([N+](=O)[O-])o1)c1cc(-c2ccc(-c3ccccc3)cc2)nc2ccccc12` gave rCAG RNA binder inactive, ADAM10 inh inactive, GRIN3A LBD mod inactive, AHR act 128, ADAM17 inh inactive, KLK7 zymogen act inactive, AHR act confirm inactive and PXR counter 25.
`O=C(Nc1nc2ccc(F)cc2s1)c1cccs1` gave rCAG RNA binder inactive, ADAM10 inh inactive, GRIN3A LBD mod 16.4, AHR act 98.9, ADAM17 inh inactive, KLK7 zymogen act inactive, AHR act confirm 136.0 and PXR counter inactive.
`CCOC(=O)c1cnc2c(C)cccc2c1NCc1ccco1` gave rCAG RNA binder inactive, ADAM10 inh inactive, AHR act inactive, ADAM17 inh inactive and KLK7 zymogen act inactive.
Screening Nc1nc(NCCCN2CCOCC2)nc(Nc2ccc(F)cc2)c1[N+](=O)[O-] returned rCAG RNA binder inactive, ADAM10 inh inactive, GRIN3A LBD mod inactive, AHR act 83, ADAM17 inh inactive, KLK7 zymogen act inactive, AHR act confirm inactive and PXR counter 29.
`Cc1ccc(C(=O)C2CCN(CC(=O)N3CCCC3)CC2)cc1` gave rCAG RNA binder inactive, ADAM10 inh inactive, ADAM17 inh inactive and KLK7 zymogen act inactive.
`Cc1ccsc1/C=N/n1c(-c2ccccc2)n[nH]c1=S` gave rCAG RNA binder inactive, ADAM10 inh inactive, GRIN3A LBD mod inactive, AHR act 80.2, ADAM17 inh inactive, KLK7 zymogen act inactive, AHR act confirm 67.6 and PXR counter 46.2.
Screening O=C(NNC(=O)c1ccccc1-n1cccc1)c1ccccc1 returned rCAG RNA binder inactive, ADAM10 inh inactive, GRIN3A LBD mod inactive, AHR act 81, ADAM17 inh inactive, KLK7 zymogen act inactive, AHR act confirm 93 and PXR counter 12.
Screening O=C1C2C(CC3c4ccccc4CCN32)CN1c1ccccc1 (stereo not given) returned rCAG RNA binder inactive, ADAM10 inh inactive, ADAM17 inh inactive and KLK7 zymogen act inactive.
`O=C(NN=C1CCCCC1)c1cc(-c2ccccc2)n[nH]1` gave rCAG RNA binder inactive, ADAM10 inh inactive, GRIN3A LBD mod inactive, AHR act 121, ADAM17 inh inactive, KLK7 zymogen act inactive, AHR act confirm inactive and PXR counter 17.
For O=C(NC1CC1)c1ccccc1NC(=O)c1ccccc1OC(F)F the results were rCAG RNA binder inactive, ADAM10 inh inactive, ADAM17 inh inactive and KLK7 zymogen act inactive.
`COc1ccc(C(=O)CCc2ccccc2)c(O)c1` gave rCAG RNA binder inactive, ADAM10 inh inactive, GRIN3A LBD mod inactive, AHR act inactive, ADAM17 inh inactive and KLK7 zymogen act inactive.
`CCn1c(SCC(=O)Nc2ccc3c(c2)OCO3)nc2ccccc21` gave rCAG RNA binder inactive, ADAM10 inh inactive, GRIN3A LBD mod inactive, AHR act 93.0, ADAM17 inh inactive, KLK7 zymogen act inactive, AHR act confirm inactive and PXR counter 82.3.
`Clc1ccc(C2=NN=C3COc4ccccc4N3C2)cc1` gave rCAG RNA binder inactive, ADAM10 inh inactive, GRIN3A LBD mod inactive, AHR act 87.8, ADAM17 inh inactive, KLK7 zymogen act inactive, AHR act confirm 117.7 and PXR counter 23.9.
For CCn1c(=O)c2cc(C(=O)NCCC(C)C)sc2c2ccccc21 the results were rCAG RNA binder inactive, ADAM10 inh inactive, GRIN3A LBD mod inactive, AHR act inactive, ADAM17 inh inactive and KLK7 zymogen act inactive.
For CCCc1nn(C)c(C(=O)Nc2cccc3ccccc23)c1Cl the results were rCAG RNA binder inactive, ADAM10 inh inactive, GRIN3A LBD mod 11.9, AHR act 92.9, ADAM17 inh inactive, KLK7 zymogen act inactive and AHR act confirm 73.5.
`CC(C)=NOCC(=O)Nn1c(COc2c(C)cccc2C)nc2ccccc2c1=O` gave rCAG RNA binder inactive, ADAM10 inh inactive, GRIN3A LBD mod inactive, AHR act inactive, ADAM17 inh inactive and KLK7 zymogen act inactive.
CC(=O)c1c(C)nc(-c2ccc(Cl)cc2)nc1NC(=O)C(C)C was read as rCAG RNA binder inactive, ADAM10 inh inactive, GRIN3A LBD mod inactive, AHR act 116, ADAM17 inh inactive, KLK7 zymogen act inactive, AHR act confirm 137 and PXR counter 46.
Screening CCCCCCCCN1C(=O)[C@@H](CC(=O)NCc2ccc(OC)c(OC)c2)C[C@@]2(C(=O)OC)C1=C[C@H](COCc1ccccc1)O[C@@H]2C returned rCAG RNA binder inactive, ADAM10 inh inactive, ADAM17 inh inactive and KLK7 zymogen act inactive.
`Cc1ccc(-c2cc(N)n(-c3ccc(F)cc3)n2)cc1` gave rCAG RNA binder inactive, ADAM10 inh inactive, GRIN3A LBD mod inactive, AHR act inactive, ADAM17 inh inactive and KLK7 zymogen act inactive.
For O=C(N[C@H](C(=O)N1CCC[C@H]1C(=O)NCc1ccccc1)c1ccccc1)C1CCCC1 the results were rCAG RNA binder inactive, ADAM10 inh inactive, ADAM17 inh inactive and KLK7 zymogen act inactive.
Screening Cc1ccc(NC(=S)NNc2ncc(C(F)(F)F)cc2Cl)cc1 returned rCAG RNA binder inactive, ADAM10 inh inactive, GRIN3A LBD mod inactive, AHR act inactive, ADAM17 inh inactive and KLK7 zymogen act inactive.
C=CCN=C1SCC(=O)N1S(=O)(=O)c1ccc(C)cc1 was read as rCAG RNA binder inactive, ADAM10 inh inactive, GRIN3A LBD mod inactive, AHR act inactive, ADAM17 inh inactive and KLK7 zymogen act inactive.
For O=C(c1ccc(F)cc1Cl)N1CCCC(c2nc(-c3cccs3)no2)C1 (stereo not given) the results were rCAG RNA binder inactive, ADAM10 inh inactive, ADAM17 inh inactive and KLK7 zymogen act inactive.
CCOC(=O)N1CCN(C(=O)CSc2nc3c([nH]c4ccccc43)c(=O)n2CC)CC1 was read as rCAG RNA binder inactive, ADAM10 inh inactive, GRIN3A LBD mod inactive, AHR act 100.9, ADAM17 inh inactive, KLK7 zymogen act inactive, AHR act confirm 94.4 and PXR counter 54.0.
For O=C(NCc1ccccc1)c1noc2c1CCCC2 the results were rCAG RNA binder inactive, ADAM10 inh inactive, GRIN3A LBD mod inactive, AHR act inactive, ADAM17 inh inactive and KLK7 zymogen act inactive.
Cc1cc(Br)c(OCc2ccc(C(=O)N/N=C3\CC4CC=CC34)cc2)c(Br)c1 (stereo not given) was read as rCAG RNA binder inactive, ADAM10 inh inactive, GRIN3A LBD mod 12, AHR act 105, ADAM17 inh inactive, KLK7 zymogen act inactive, AHR act confirm 79 and PXR counter 11.
